# Screens: PubChem, National Center for Advancing Translational Sciences (NCATS)
# Most compounds without a hit are left out; they make up all but 11% or so of the library.
# NS1 function inh = qHTS Assay for Inhibitors of Influenza NS1 Protein Function; Potency, µM (top dose mostly 46.1 µM); 270,000 tested, 0.4% active; calls by dose curve; further: actives are rising curves; nearly all actives have a fitted effect of over 50% in size
#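 Read-out: OD600 growth recovery of NS1-expressing budding yeast. Cells grown overnight at 30C in -URA glucose medium, washed, resuspended and diluted 1:100 in 2% galactose assay medium, pH 6.0. Same strain lacking NS1 served as positive control.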
# AMA1 RON2 block = qHTS for Inhibitors of AMA1-RON; Towards Development of Antimalarial Drug Lead: Primary Screen; Plasmodium falciparum AMA1 (3D7) - RON2 peptide interaction; AlphaScreen AMA1-biotinylated RON2 peptide binding; Potency, µM (titrated, usually from 58.2 µM), usual class: inhibitors; 360,000 tested, 0.2% active; further: nearly all actives have a fitted effect of over 45% in size
#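 AMA1 (3D7) with his tag at 25 nM final met compounds first, then biotinylated RON2 peptide at 25 nM; detection used donor plus acceptor beads, 10 µg/mL apiece, read by AlphaScreen after 30 min at room temperature.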
# Pf growth 96h = Primary qHTS for delayed death inhibitors of the malarial parasite plastid, 96 hour incubation. 320,000 tested, 6.9% active. P. falciparum luciferase reporter growth, 96 h. Potency, µM (doses to about 28.7 µM), most hits filed as inhibitors
#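 96 h incubation, 37 C, 5% CO2, of luciferase-reporter P. falciparum-infected RBCs (2% hematocrit, 0.05% parasitemia final) with test compounds; endpoint luminescence.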
# Pf growth 48h = Primary qHTS for delayed death inhibitors of the malarial parasite plastid, 48 hour incubation; 310,000 tested, 5.9% active; P. falciparum luciferase growth in erythrocytes, 48 h; Potency, µM (series often up to 28.7 µM), usual class: inhibitors
#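 Read-out is firefly luciferase luminescence from an integrated reporter in P. falciparum, so falling signal marks reduced parasite growth. Infected erythrocytes were at 2% hematocrit and 0.1% parasitemia (final) in Albumax-supplemented RPMI 1640.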
# Sm TGR inh = qHTS Assay for the Inhibitors of Schistosoma Mansoni Peroxiredoxins; 360,000 tested, 3% active; Potency, µM (titrated, usually from 114 µM), hits mostly inhibitors; purified TGR, DTNB reduction, TNB absorbance 405 nm; Schistosoma mansoni thioredoxin glutathione reductase (TGR), Q962Y6; AID 485364, 2010; further: nearly all actives have a fitted effect of over 60% in size
#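 TGR 20 nM + NADPH 100 uM (dispensed conc.), cpd preinc 15 min RT; start with NADPH (500 uM addition) then DTNB (15 mM addition). Kinetic TNB absorbance, 405 nm filter. Four-parameter Hill fit across titration.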
# Hits are given with their value; . = inactive; ? = inconclusive; / = not tested or not shown. Unless noted, the call rests on the fitted dose curve; in most records, active means well fitted curve in the direction sought with a large enough effect; inconclusive means small, poorly fitted or top-dose-only effect, or another doubt; inactive means no such curve, though single readings can be large; an effect the other way counts as inactive or inconclusive.
SMILES,NS1 function inh,AMA1 RON2 block,Pf growth 96h,Pf growth 48h,Sm TGR inh
COc1ccc(-n2nc3c(c2NC(=O)C(C)Cl)CSC3)cc1 (centres undefined),.,.,.,.,.
O=[N+]([O-])c1ccc(-c2cn3nc(-c4ccccc4)c(-c4ccccc4)nc3n2)cc1,.,?,.,.,.
O=C(Cc1cccs1)OCC(=O)c1ccco1,.,.,.,.,25µM
COc1cc(OC)cc(N2C(=O)CSCC2=O)c1,.,.,.,2.6µM,.
CC1CN(CCOc2cccc(Oc3ccccc3)c2)CC(C)O1 (centres undefined),.,25µM,?,.,.
Cc1cc(C)nc(SCC(=O)c2c(N)n(C)c(=O)n(C)c2=O)n1,.,.,/,.,.
O=C(CNC(=O)c1ccco1)N/N=C/c1ccccc1[N+](=O)[O-],/,.,0.93µM,.,.
Cc1ccnc(NS(=O)(=O)c2ccc(NC(=O)C3CC=CCC3C(=O)O)cc2)n1 (centres undefined),.,.,?,.,/
CCOC(=O)c1c(NC(=O)Cn2nc([N+](=O)[O-])c(Br)c2C)sc2c1CCC(C)C2 (centres undefined),.,.,0.0131µM,.,.
O=C(NNC(=O)C12CC3CC(CC(C3)C1)C2)c1ccccc1O,/,.,?,?,.
O=C(Nc1nc(-c2cc(F)ccc2F)cs1)c1ccccn1,/,.,?,.,.
CN1OC[C@@H]2C(=O)N3CCc4c([nH]c5ccccc45)[C@@H]3C[C@@H]21,/,.,/,/,/
CCCCCCCOC1(c2ccccc2)OC(=O)c2ccccc21 (centres undefined),.,.,6.57µM,?,.
CCc1ncc(CN2CCCC(C(=O)Nc3cccc(-c4ccc(F)cc4)c3)C2)cn1 (centres undefined),.,.,?,?,.
COc1cn(-c2ccccc2)nc1C(=O)NCc1ccccc1,.,.,.,.,.
CCOc1ccccc1Oc1cn[nH]c1-c1ccc(OCC(=O)NN)cc1O,?,.,13µM,/,.
CC(C)(C)c1nc2c(Br)cc(Br)cc2c(=O)o1,.,.,0.37µM,.,.
CCOC(=O)CSc1nnc(-c2c[nH]c3ccccc23)n1CC,.,.,.,/,.
CCOc1ccc(-c2[nH]ncc2Oc2ccccc2OCC)c(O)c1,.,.,?,5.9µM,.
O=C(CSc1nnc(Cc2cccs2)n1CCc1ccccc1)N1CCCc2ccccc21,.,.,/,9.3µM,.
O=C(CCC(=O)Nc1cccc(Cl)c1)N/N=C/c1cc([N+](=O)[O-])ccc1O,/,.,.,?,.
Oc1ccc2ccccc2c1CN1CCN(C/C=C/c2ccccc2)CC1,.,.,9.3µM,?,2.8µM
CC(C)(C)c1ccc(C(=O)N2CCCC2c2cccs2)cc1 (centres undefined),.,.,?,15µM,.
COc1cc(-c2nc3ccccn3c2Nc2ccccc2C)ccc1O,/,/,/,/,.
COc1ccc(OC)c(Nc2nn3c(=O)c4ccccc4nc3s2)c1,/,/,.,.,/
SMILES,NS1 function inh,AMA1 RON2 block,Pf growth 96h,Pf growth 48h,Sm TGR inh
Cc1cc2nc(-c3ccc(F)cc3)c(CC3CCCCC3)n2c(C)c1Br,/,.,/,/,/
Cc1ccc2cc(NC(=O)C3(C)CCN(C)C3)ccc2n1 (centres undefined),/,.,/,/,/
O=c1[nH]c2ccccc2n1CCCSCCCn1c(=O)[nH]c2ccccc21,.,.,9.3µM,?,.
O=C(CSc1ncccn1)NCc1ccc2c(c1)OCO2,.,.,?,.,.
Cc1snc(SCc2cccc(Cl)c2)c1C#N,.,.,.,.,.
CC(C)C(=O)N1CCN(CCN=Cc2c(O)n(C)c(=O)n(C)c2=O)CC1,.,.,13µM,?,.
Cc1c(C(=O)O)oc2ccc3c(c12)C(O)CC(C)(C)O3 (centres undefined),.,.,4.65µM,.,.
CCN1CCc2c(sc(NC(=O)Nc3ccc(Cl)c(Cl)c3)c2C(N)=O)C1,.,.,.,12µM,.
FC(F)Sc1ccc(-n2cc(-c3ccccc3)[n+]3c2CCC3)cc1,?,.,0.66µM,1.2µM,.
Fc1ccc(-c2csc(-c3nc(-c4ccc(Br)s4)cs3)n2)cc1,/,/,/,/,.
COc1ccc(C2=NOC(C(=O)NCc3ccc(F)cc3)C2)cc1OC (centres undefined),.,.,2.33µM,.,.
c1ccc(Nc2nc(NCC3CCCO3)c3ccccc3n2)cc1 (centres undefined),/,.,.,?,.
CCOc1ccc(NC(=O)CC(Cc2cc(C)cc(C)c2)C(=O)O)cc1 (centres undefined),.,.,.,.,.
O=C(CN1CCN(Cc2ccccc2)CC1)Nc1ccccc1-c1ccccc1,.,.,.,?,.
O=C(c1cnn2c1NC(c1ccc(Br)cc1)CC2C(F)(F)F)N1CCN(C23CC4CC(CC(C4)C2)C3)CC1 (centres undefined),.,.,8.28µM,3.7µM,.
O=C(Nc1ccc(F)cc1F)Nc1csc2ccccc12,.,.,?,4.65µM,.
Cc1cc(C)nc(/N=C(\N)Nc2ccc(SC(F)F)cc2)n1,.,.,13.1µM,11.7µM,.
O=C(N/N=C/c1ccccc1O)c1ccncc1,/,.,12µM,9.3µM,.
Cc1cc(C)c2nc(SCC(=O)Nc3ccc(S(=O)(=O)N4CCCC4)cc3)c(C)cc2c1,.,.,/,9.3µM,.
COc1ccc(CC2C(=O)NC(=O)NC2=O)c(OC)c1,?,.,/,.,50.1µM
Cc1ccc2[nH]c3c(=O)n(CC(=O)N(C)Cc4ccccc4)ncc3c2c1,/,/,/,/,.
COc1ccc(N(C(=O)c2snc(C(N)=O)c2N)C(C(=O)NC2CCCC2)c2ccc(OC)c(OC)c2)cc1 (centres undefined),?,.,.,?,.
CCC(=O)N1CCc2cc(Br)cc(S(=O)(=O)NCc3ccco3)c21,.,.,?,?,35.5µM
